# Source: PubChem BioAssay
# D1 ag = activates the human D1 dopamine receptor. activation, % at 2 µM. AID 504660. P21728. HEK293 T-REx D1 cells, calcium flux, agonist mode. 1% of 360,000 active; further: 0% is about no effect
#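 Tetracycline-induced HEK293 TREx D1 cells, force-coupled to calcium signalling, were dye-loaded with a no-wash calcium kit. Compound was pin-added after a 10 s baseline. Fluorescence was read kinetically at 1 cycle/s for 180 s, with calcium rises flagged as agonism.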
# Glioma ERSR ind = ER stress response induction in glioma | U87-MG GRP78 promoter luciferase reporter, 16 h | AID 602332 | Potency, µM, inactives show at the top dose activation, usual class: activators | 0.02% of 420,000 active; active means well fitted activation curve with a large enough effect; further: potency means the concentration at half of the fitted maximal effect; series mostly up to about 76 µM; % of control where 0% means no effect; nearly all actives have a fitted effect of over 35% in size
#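 ERSR induction read as luciferase luminescence (Bright-Glo, 10 min at room temperature) in stably transfected human U87-MG glioma cells exposed to compounds for 16 h, using GRP78 as sensor.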
# D1 potentiator = human D1 dopamine receptor positive modulation; P21728; HEK293 TREx D1 cells, calcium flux, dopamine EC20 potentiation; potentiation, % at 10 µM; 0.036% of 360,000 active; AID 504651; in the data active means potentiation above about 30%; further: 0% is about no effect
# TRHR enhancer = allosterically enhances the human TRH receptor | AID 493056 | TRHR cells, fluo-8 calcium fluorescence, EC20 TRH enhancement | enhancement, % at 2 µM | 0.66% of 360,000 active; in the data active means enhancement above about 30%; further: 0% is about no effect
# Target sequence (P34981 whole entry, looked up): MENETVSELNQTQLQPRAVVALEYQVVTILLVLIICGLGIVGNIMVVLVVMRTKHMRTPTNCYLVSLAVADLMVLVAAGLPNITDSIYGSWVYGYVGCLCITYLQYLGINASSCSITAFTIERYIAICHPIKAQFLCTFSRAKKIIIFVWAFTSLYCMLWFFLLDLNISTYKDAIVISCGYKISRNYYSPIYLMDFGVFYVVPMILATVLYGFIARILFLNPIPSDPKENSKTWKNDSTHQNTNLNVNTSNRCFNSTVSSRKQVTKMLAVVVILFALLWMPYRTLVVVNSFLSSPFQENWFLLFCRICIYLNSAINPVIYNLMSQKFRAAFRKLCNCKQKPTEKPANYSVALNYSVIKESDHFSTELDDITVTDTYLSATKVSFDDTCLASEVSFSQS
#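 TRHR-expressing cells loaded with fluo-8 calcium dye were read kinetically (ex 480/em 530) during compound addition, then stimulated with an EC20 of TRH (10 nM final). Enhancement of the Gq-mediated intracellular calcium response was scored.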
# TRHR agonist = activates the human TRH receptor; P34981; TRHR cells, calcium flux fluo-8, FDSS agonist mode; activation, % at 2 µM; 0.18% of 360,000 active; further: 0% is about no effect
#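 TRHR-expressing cells loaded with fluo-8 calcium dye; 23 nL library compound pin-transferred, kinetic FDSS fluorescence (Ex 480/Em 530) recorded about 180 s for agonist-induced calcium release, before a 10 nM TRH EC20 addition for potentiator mode.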
# D1 antagonist = human D1 dopamine receptor antagonism; HEK293 TREx D1 cells, calcium flux, dopamine EC80; active compounds read low; P21728; activity change, negative = inhibition, % at 10 µM; 3.2% of 360,000 active; AID 504652; in the data active means activity change below about -30%; further: on the % scale 0 is the no-effect control and ±100 the full control effect
#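 Tetracycline-induced HEK293 T-REx cells with force-coupled D1 receptor were loaded with a no-wash calcium dye. Compound was added after a 10 s baseline and read kinetically for 180 s; EC80 dopamine was then added and calcium flux followed another 180 s.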
# Numbers without * were called inactive; nt = not tested or not shown; ! = repeats disagree. This is a sample that favours compounds with a hit; in the whole collection about 4% have one here. Unless noted, no stated cut-off is given here; in the data, active means activation above about 30%; inactive means the rest.
SMILES,D1 ag,Glioma ERSR ind,D1 potentiator,TRHR enhancer,TRHR agonist,D1 antagonist
CN(c1ccccc1)S(=O)(=O)c1ccc(C(=O)N2CCCC2)cc1,1,2%,-8,-9,0,-16
CCOc1ccc(NS(=O)(=O)c2ccc(C(=O)NCC(c3ccco3)N3CCCC3)cc2)cc1 (stereo unspecified),54*,-3%,nt,6,4,32
CCOc1ccc(S(=O)(=O)N2CCC(C(=O)OCc3cccc(OC)c3OC)CC2)cc1,22,-5%,-4,-5,3,0
O=C(OCc1c(Cl)nc2sccn12)c1cc2c(s1)CCCC2,3,-3%,-3,33*,0,4
OC(C[n+]1cccc(Br)c1)c1ccccc1 (stereo unspecified),nt,-5%,nt,nt,nt,nt
Cc1ccccc1OCC(O)Cn1c(=N)n(CCN2CCCCC2)c2ccccc21 (stereo unspecified),22,nt,-5,15,1,6
Cc1ccc2sc(NC(=O)CN3C(=O)CCC3=O)nc2c1C,3,-2%,-8,-5,0,-13
O=C(O)c1ccccc1C(=O)N1CC=C(c2ccccc2)CC1,2,-11%,-3,-1,1,-39*
CCOc1cc(CNC2CCCC2)cc(Cl)c1OCc1ccc(F)cc1,102*,-6%,42*,24,0,-7
CC1CCN(S(=O)(=O)c2ccc3c(c2)N(CC(=O)NCCN(C)C)C(=O)CO3)CC1,1,2%,2,0,0,-2
CCc1nn(CC(=O)NCCN(CC(C)C)CC(C)C)c(=O)c2cc3sc(C)cc3n12,-1,-1%,-3,55*,0,4
CCOC(=O)C(Cc1ccccc1)NC(=O)CCc1nnc2ccc(N3CCOCC3)nn12 (stereo unspecified),2,-1%,-6,-3,0,-30*
Oc1c(C=Nc2ccc(Cl)cn2)sc2ccccc12,26,9%,0,-2,11,-9
Cc1ccc(C(=O)NCCSc2c(C)[nH]c3ccccc23)cc1[N+](=O)[O-],0,-3%,-11,-2,0,-70*
CN(c1ccc(OCC(=O)OCC(=O)Nc2ccccc2)cc1)S(=O)(=O)c1cccs1,21,-6%,-5,6,-2,-47*
COc1ccc(Cl)cc1NC(=O)CN(C)C(=O)Cc1ccc2c(c1)CCC2,0,-1%,4,-2,0,8
O=C(Nc1cccc(F)c1)c1sc(Cl)nc1-c1ccccc1,4,-2%,0,-3,1,-36*
c1coc(CNc2nc(N3CCCCC3)nc3ccccc23)c1,19,-11%,-20,1,-1,-32*
CCc1ccccc1NC(=O)c1ccc(Cn2cc([N+](=O)[O-])cn2)cc1,38*,-2%,-3,2,2,-5
O=C(c1ccco1)N1CCN(c2ccc(Cl)c(Cl)c2)CC1,nt,8%,nt,nt,nt,nt
CCOc1ccc(Nc2oc(-c3ccc(COc4ccc(C)cc4)o3)nc2C#N)cc1,-2,-6%,-1,15,1,1
C/C(=N\NC(=O)c1nnn(-c2nonc2N)c1-c1ccc2c(c1)OCO2)c1ccc(F)cc1,10,1%,-1,-1,0,9
Cc1cc2c(s1)c1cnn(Cc3ccc(C#N)cc3)c(=O)c1n2C,4,nt,-4,2,0,-16
C/C(=N\NC(=O)CNC(=O)C(c1ccccc1)c1ccccc1)c1ccccc1,1,-2%,-9,-1,1,-19
Cc1ccc(CN2CCc3nnc(C(NS(C)(=O)=O)C(C)C)n3CC2)cc1C (stereo unspecified),nt,-3%,nt,nt,nt,nt
SMILES,D1 ag,Glioma ERSR ind,D1 potentiator,TRHR enhancer,TRHR agonist,D1 antagonist
COc1ccc(OC)c(CNn2c(-c3cccc(C)c3)nc3ccccc3c2=O)c1,2,2%,-1,2,0,3
NS(=O)(=O)c1ccc(NC(=O)/C=C/c2ccc3c(c2)OCO3)cc1,4,-1%,8,-1,0,-48*
Cc1cc(C)cc(NC(=O)C2COc3ccccc3O2)c1 (stereo unspecified),nt,-1%,nt,nt,nt,nt
Cc1cc(C(=O)COC(=O)c2ccc[nH]c2=O)c(C)n1-c1ccc(F)cc1,-2,-11%,-7,-1,-1,-18
COc1cc(=O)n2c(c1C(=O)N(C)Cc1nccs1)CCN(Cc1ccc(F)c(F)c1)CC2,nt,-2%,nt,nt,nt,nt
Cc1ccc(C(=O)N2CCN(c3ccc([N+](=O)[O-])c(NCc4ccco4)c3)CC2)cc1,3,-4%,-9,1,-1,1
Cc1ccc(S(=O)(=O)c2cn(Cc3cccc(C)c3)c3cc4c(cc3c2=O)OCO4)cc1,15,2%,-4,7,-1,-9
Cc1ccc(NC(=O)CSc2nccn2Cc2ccco2)cc1,7,0%,5,-2,3,2
Cc1ccc(S(=O)(=O)Nc2cccc3c2CCCC3)cc1,6,-3%,-2,15,-1,-32*
O=C(COC(=O)c1cc(-c2ccccc2)nc2ccccc12)Nc1ccc2c(c1)OCO2,2,0%,-3,-4,0,-42*
O=C(COC(=O)/C=C/c1ccccc1Cl)NC(=O)NCc1ccccc1,32*,-10%,8,-2,1,-11
CCN1CCN(S(=O)(=O)c2ccc(Cl)c(C(=O)Nc3cc(Cl)ccc3N3CCOCC3)c2)CC1,5,-5%,-8,-10,0,-40*
COc1ccccc1S(=O)(=O)Cc1ccc(C(=O)NCCCN2CCN(c3ccc(F)cc3)CC2)o1,1,-1%,-23,-1,0,-62*
COc1cc(C(=O)NCCOc2ccccc2)c(Br)c(OC)c1OC,0,1%,-6,1,-1,0
Cc1ccc(-c2c(C(=O)N/N=C/c3cccc(Cl)c3)nnn2-c2nonc2N)cc1,16,-6%,-3,9,-2,-6
COc1cc(CNCc2c[nH]c3ccccc23)cc(OC)c1,26,-4%,-6,5,1,-40*
COc1ccc(/C=N/OCC(=O)OCC(=O)N(C)c2ccccc2)cc1,7,-1%,-6,2,0,0
O=C(NCCCN1CCN(c2ccccc2F)CC1)C1CCN(S(=O)(=O)N2CCOCC2)CC1,9,-4%,-10,8,0,-88*
O=C(N1CCOCC1)C12CC3CC(C1)CC(n1cnc(Cl)n1)(C3)C2,2,0%,-2,32*,0,-3
Cc1ccc(S(=O)(=O)N(C)c2ccc(OCC(=O)OCc3c(C)noc3C)cc2)cc1,24,-1%,-1,-1,0,-47*
